Test results taken from PubChem BioAssay (NCATS).
Several values for one entry are separate records, joined by “and”; a condition that tells them apart may be missing. Equal values may be shown once. Inconclusive results are not listed. Activity calls are given as the source filed them. The call rests on the fitted dose curve; in most records, active means well fitted curve in the direction sought with a large enough effect; inconclusive means small, poorly fitted or top-dose-only effect, or another doubt; inactive means no such curve, though single readings can be large; an effect the other way counts as inactive or inconclusive.

Legend:
[1] = qHTS of pediatric cancer cell lines to identify multiple opportunities for drug repurposing: Primary screen for NB-EBc1 cells (AID 1347095); further: potency means the concentration at half of the fitted maximal effect
Method in brief: (§1)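 ATP-based luminescence (CellTiter-Glo) quantifies viability after a 48-hour exposure. Compounds are dosed across 8 or 11 final concentrations; DMSO and 2.3 µM bortezomib serve as controls.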

[2] = qHTS of pediatric cancer cell lines to identify multiple opportunities for drug repurposing: Primary screen for U-2 OS cells (AID 1347096); further: nearly all actives have a fitted effect of over 50% in size
Method in brief: (§2)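 Cells (500-1,000/well) rested 5 h, then received compounds for 48 h; metabolically active cells were measured by CellTiter-Glo luminescence. Final concentrations spanned up to 46 µM (MIPE, 11-point) or 0.59 nM-46 µM (NPC, 8-point) in primary screens, 11-point in follow-ups.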

[3] = qHTS of pediatric cancer cell lines to identify multiple opportunities for drug repurposing: Primary screen for NB1643 cells (AID 1347099); further: nearly all actives have a fitted effect of over 50% in size; further: potency means the concentration at half of the fitted maximal effect
Method in brief: as §1

[4] = qHTS of pediatric cancer cell lines to identify multiple opportunities for drug repurposing: Primary screen for LAN-5 cells (AID 1347100); further: potency means the concentration at half of the fitted maximal effect
Method in brief: as §2

[5] = qHTS of pediatric cancer cell lines to identify multiple opportunities for drug repurposing: Primary screen for BT-12 cells (AID 1347101); further: nearly all actives have a fitted effect of over 25% in size; further: potency means the concentration at half of the fitted maximal effect
Method in brief: as §2

[6] = qHTS of pediatric cancer cell lines to identify multiple opportunities for drug repurposing: Primary screen for Rh18 cells (AID 1347102); further: nearly all actives have a fitted effect of over 65% in size
Method in brief: as §2

[7] = qHTS of pediatric cancer cell lines to identify multiple opportunities for drug repurposing: Primary screen for OHS-50 cells (AID 1347103); further: nearly all actives have a fitted effect of over 40% in size; further: potency means the concentration at half of the fitted maximal effect
Method in brief: as §2

[8] = qHTS of pediatric cancer cell lines to identify multiple opportunities for drug repurposing: Primary screen for RD cells (AID 1347104); further: nearly all actives have a fitted effect of over 55% in size; further: potency means the concentration at half of the fitted maximal effect
Method in brief: as §1

[9] = qHTS of pediatric cancer cell lines to identify multiple opportunities for drug repurposing: Primary screen for Saos-2 cells (AID 1347097); further: nearly all actives have a fitted effect of over 40% in size; further: potency means the concentration at half of the fitted maximal effect
Method in brief: as §1

[10] = qHTS of pediatric cancer cell lines to identify multiple opportunities for drug repurposing: Primary screen for SK-N-SH cells (AID 1347098); further: nearly all actives have a fitted effect of over 65% in size; further: potency means the concentration at half of the fitted maximal effect
Method in brief: as §2

Measured: Potency

COc1c(O)cc2c(c1O)[C@@H]1O[C@H](CO)[C@@H](O)[C@H](O)[C@H]1OC2=O
not listed: [9] | [10]
inactive: all other assays above

CCCCC(CC)COC(=O)C(C#N)=C(c1ccccc1)c1ccccc1 (stereo not given)
inactive: [1] | [2] | [9] | [6]

Cc1nccn1CC1CCc2c(c3ccccc3n2C)C1=O (stereo not given)
inactive: [1] | [2] | [4] | [5] | [6] | [8]

CCN(CC)CCOc1ccc(Cc2ccccc2)cc1
inactive: [1] | [2] | [9] | [3] | [5] | [6]

c1ccc2[nH]c(-c3cscn3)nc2c1
not listed: [7] | [10]
inactive: all other assays above

CCCCN(CCCC)CCC(O)c1cc2c(Cl)cc(Cl)cc2c2cc(C(F)(F)F)ccc12 (stereo not given)
not listed: [4] | [7] | [9]
inactive: all other assays above

Cn1c(NCCN(CCO)CCCc2ccc([N+](=O)[O-])cc2)cc(=O)n(C)c1=O
inactive: [1] | [2] | [9] | [5] | [6]

O=C(CS(=O)Cc1ccco1)NCC=CCOc1cc(CN2CCCCC2)ccn1 (stereo not given)
not listed: [3] | [7] | [10]
inactive: all other assays above

Cc1cccc(CN2CCN(C(c3ccccc3)c3ccc(Cl)cc3)CC2)c1 (stereo not given)
inactive: [2] | [10] | [4] | [6]
active: [1] 18.7 µM | [7] 24.6 µM and 24.3 µM

O=C1CCc2ccc(OCCCCN3CCN(c4cccc(Cl)c4Cl)CC3)cc2N1
active: [7] 6.92 µM and 24.3 µM
not listed: [4] | [5] | [9]
inactive: all other assays above

O=C1c2ccccc2-c2n[nH]c3cccc1c23
inactive: [2]
active: [1] 1.05 µM | [10] 5.41 µM | [3] 2.96 µM | [4] 1.66 µM | [7] 21.7 µM

Cc1cccc(C#Cc2ccccc2)n1
inactive: [1] | [2] | [4] | [5] | [6]

C[C@@H](N)C1CCC(C(=O)Nc2ccncc2)CC1 (stereo not given in full)
not listed: [9] | [10]
inactive: all other assays above

CN(C)C(=O)[C@H](O)[C@H](Cc1ccccc1)NC(=O)c1cc2cc(Cl)ccc2[nH]1
active: [1] 3.32 µM
inactive: [2] | [4]

CC(C)c1nc(CN(C)C(=O)N[C@H](C(=O)N[C@@H](Cc2ccccc2)C[C@H](O)[C@H](Cc2ccccc2)NC(=O)OCc2cncs2)C(C)C)cs1
active: [1] 23.7 µM
inactive: [2] | [9] | [5] | [8]

O=C(O)CCNC(=O)c1ccc(N=Nc2ccc(O)c(C(=O)O)c2)cc1
not listed: [7] | [10]
inactive: all other assays above

Cc1cccc(-c2[nH]ncc2-c2ccc3ncccc3n2)n1
not listed: [7] | [10]
inactive: all other assays above

COc1cc2c(N3CCN(C(=O)Nc4ccc(OC(C)C)cc4)CC3)ncnc2cc1OCCCN1CCCCC1
inactive: [1] | [2]
active: [10] 27.1 µM and 17.2 µM | [4] 18.7 µM | [5] 24.3 µM | [7] 27.3 µM and 19.5 µM | [8] 26.4 µM and 26.6 µM

CCOC(=O)c1c(C)n(C)c2ccc(O)cc12
not listed: [7] | [10]
inactive: all other assays above

CC(C)[N+]1(C)[C@@H]2CC[C@H]1CC(OC(=O)C(CO)c1ccccc1)C2 (stereo not given in full)
inactive: [1] | [2] | [9] | [4] | [5]
active: [3] 11.8 µM | [8] 29.6 µM

Clc1ccc(C(Cn2ccnc2)OCc2ccc(Sc3ccccc3)cc2)c(Cl)c1 (stereo not given)
inactive: [1] | [2] | [10] | [5] | [6]

Oc1ccc(-c2nc(-c3ccc(F)cc3)c(-c3ccncc3)[nH]2)cc1
active: [3] 10.5 µM | [8] 29.6 µM
inactive: [1] | [2] | [5]

O=c1oc2cc(O)ccc2s1
inactive: [1] | [2] | [4] | [5] | [6] | [7]

CCC(C)(Oc1ccc(C2(c3ccc(OC(C)(CC)C(=O)O)cc3)CCCCC2)cc1)C(=O)O (stereo not given)
not listed: [9]
inactive: all other assays above

COC(=O)C1=C(C)NC(C)=C(C(=O)OC(C)C)C1c1cccc2nonc12 (stereo not given)
not listed: [3] | [7] | [10]
inactive: all other assays above

CN1CCC(=C2c3ccccc3CCc3sccc32)CC1
active: [7] 12.3 µM
inactive: [1] | [2] | [9] | [4]

CCCS(=O)c1ccc2nc(NC(=O)OC)[nH]c2c1 (stereo not given)
active: [1] 10.5 µM | [9] 13.3 µM | [4] 16.8 µM | [7] 27.3 µM
inactive: [2] | [3]

C[C@@H](c1ncncc1F)[C@](O)(Cn1cncn1)c1ccc(F)cc1F
not listed: [7] | [9] | [10]
inactive: all other assays above

O=c1c(O)c(-c2ccc(O)cc2O)oc2cc(O)cc(O)c12
not listed: [7] | [9]
inactive: all other assays above

O=C1NC(=O)C(c2ccccc2[N+](=O)[O-])=C1Nc1ccc(O)c(Cl)c1
inactive: [1] | [2] | [9] | [5] | [6] | [8]

C[C@]12CCC(=O)C=C1CC[C@@H]1[C@H]2[C@@H](O)C[C@@]2(C)[C@H]1CC[C@]2(O)C(=O)CO
not listed: [3] | [10]
inactive: all other assays above

Cc1cc(Cl)ccc1OCCCC(=O)NO
inactive: [5]
active: [1] 4.69 µM | [9] 11.8 µM | [10] 19.2 µM | [3] 4.18 µM | [4] 2.64 µM | [8] 18.7 µM

Cc1cccc(C)c1OCC(=O)N[C@@H](Cc1ccccc1)[C@@H](O)C[C@H](Cc1ccccc1)NC(=O)[C@H](C(C)C)N1CCCNC1=O
inactive: [2] | [6]
active: [3] 20.9 µM | [7] 27.3 µM

CNC[C@H](O)c1ccc(O)c(O)c1
not listed: [1] | [3]
inactive: all other assays above
